Results filed as inconclusive are left out. Unmarked numbers belong to inactive results. Calls come from the whole dose curve; as a rule, active = well fitted cell-killing curve with a large enough effect; inconclusive = small, poorly fitted or top-dose-only effect, or effect the other way; inactive = flat fitted curve, though single readings scatter. Where a SMILES comes first, the peptide text is derived from it. Bridges are numbered along the chain shown (N, C = ends). [ ]: non-standard residue; d: D form. hArg = N=C(N)NCCCC[C@H](N)C(=O)O; Mpa = O=C(O)CCS
Assay: S16 Schwann cell viability assay (CellTiter-Glo assay) (AID 624031);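 note: cellular ATP luminescence as a viability measure; plate controls were DMSO-treated cells for no effect and cell-free wells for full effect; nearly all actives have a fitted effect of over 70% in size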
Conditions: S16 rat Schwann cells viability, 24 h; series mostly up to 57.5 µM; activity change, negative = cytotoxicity: at the top concentration
Method in brief: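 Native S16 rat Schwann cells in DMEM/10% FBS without phenol red were incubated overnight, then exposed to compounds for 24 h at 37 °C/5% CO2. Viability was read as ATP luminescence (CellTiter-Glo), normalized to no-cell wells and DMSO (0%).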

Structure (SMILES) | activity change, negative = cytotoxicity
NC(=O)CCCCC1CCSS1 (stereo not drawn) | -16.9%
O=C(NCN1CCOCC1)c1cnccn1 | -9.17%
COc1ccc(C(=O)NCc2ccc(OCCN(C)C)cc2)cc1OC | -20.2%
O=c1[nH]cnc2nc[nH]c12 | -20.3%
CNc1c2c(nn1C)CCCC2 | -1.25%
CN(C(=O)c1c(O)c2ccccc2n(C)c1=O)c1ccccc1 | -0.356%
NS(=O)(=O)c1cc2c(cc1C(F)(F)F)NCNS2(=O)=O | 1.1% [at 25.7 µM]
CCCCCCCCCCC(CO)CCCCCCCC (stereo not drawn) | 1.27%
CN1CCN(C(=O)C2CCCCC2)CC1 | 3.1%
CC(=O)NCc1c(I)c(NC(C)=O)c(I)c(C(=O)O)c1I | 5.48%
O=C(O)CNC(=O)c1ccccc1I | 4.6%
C[N+](C)(C)CC[N+]1(C)Cc2c(Cl)c(Cl)c(Cl)c(Cl)c2C1 | -19.1%
CC(C)CCOC(=O)c1ccc(N(C)C)cc1 | -0.546%
Cc1ncc(CO)c(CN)c1O | -6.34%
CC(C(=O)O)c1ccc2c(c1)Cc1cccnc1O2 (stereo not drawn) | 3.66%
COC(=O)c1cccnc1 | 3.18%
CC(=O)N[C@@H](Cc1ccc(O)cc1)C(=O)O | -0.693%
NC(=O)NS(=O)(=O)c1ccc(N)cc1 | 0%
O[C@@H]1CO[C@H]2[C@@H]1OC[C@@H]2O | 7.53%

Structure (SMILES) | activity change, negative = cytotoxicity
Cc1c(NC(C)C)c(=O)n(-c2ccccc2)n1C | 1.16%
Cc1c(C)c2c(c(C)c1OC(=O)c1cccnc1)CC[C@@](C)(CCC[C@H](C)CCC[C@H](C)CCCC(C)C)O2 | 8.63%
C[C@H]1COc2c(C3(N)CC3)c(F)cc3c(=O)c(C(=O)O)cn1c23 | 1.17%
CC(CN(C)C)C(C)(O)Cc1ccc(Cl)cc1 (stereo not drawn) | -0.0603%
COC(=O)c1ccccc1C(=O)c1ccc(OCCN2CCCCC2)cc1 | 0.161%
Cc1cc(C)c(NC(=O)CN(CC(=O)O)CC(=O)O)c(C)c1Br | 9.81%
Nc1ccncc1N | -1.86%
O=C(NCCCN1CCOCC1)c1ccc(Cl)cc1 | 0.54%
Cc1cc(NC(=O)C2=C(O)c3ccccc3S(=O)(=O)N2C)no1 | -25.6%
Nc1c2c(nc3c1CCC3)CCCC2 | -8.84%
O=C(O)c1ccccc1OP(=O)(O)O | -0.899%
NC(=O)[C@@H]1CSSCCC(=O)N[C@@H](CCCCN=C(N)N)C(=O)NCC(=O)N[C@@H](CC(=O)O)C(=O)N[C@@H](Cc2c[nH]c3ccccc23)C(=O)N2CCC[C@H]2C(=O)N1 ([Mpa][hArg]GDWPC-NH2; disulfide 1-7) | -11.8%
Cc1cccc(C)c1NC(=O)CC12CCCN1CCC2 | 1.62%
CCCCCC(C)N (stereo not drawn) | -4.64%
Cc1c(NC(=O)c2cccnc2)c(=O)n(-c2ccccc2)n1C | 18.5% [at 25.7 µM]
O=C(/C=C/c1ccccc1)OCc1ccccc1 | 4.87%
CN1C[C@@H]2C[C@H]1CN2c1cc2c(cc1F)c(=O)c(C(=O)O)cn2C1CC1 | -3.84%
O=C(O)COC(=O)Cc1ccccc1Nc1c(Cl)cccc1Cl | 3.64% [at 25.7 µM]
COc1nccnc1NS(=O)(=O)c1ccc(N)cc1 | -6.54%
